Inhibition data for 21 molecules are collected here from PubChem BioAssay AID504757 (Sanford-Burnham Center for Chemical Genomics, 2011).

This is one part of the list. Active and inactive are the calls of the source. Rule as the data show it: active = inhibition above about 39%; inactive = the rest.

For the assay, the target named is Cysteine protease ATG4B (Homo sapiens) (UniProt Q9Y4P1). As to the kind of experiment: ATG4B protease inhibitors, retest, confirmation, biochemical, fluorescence, single concentration (AID 504757). The settings on record: ATG4B protease fluorescent substrate cleavage assay; at 8.33 µM; stronger effect = higher value.
Sequence of Cysteine protease ATG4B (Homo sapiens) (Q9Y4P1 whole entry, looked up): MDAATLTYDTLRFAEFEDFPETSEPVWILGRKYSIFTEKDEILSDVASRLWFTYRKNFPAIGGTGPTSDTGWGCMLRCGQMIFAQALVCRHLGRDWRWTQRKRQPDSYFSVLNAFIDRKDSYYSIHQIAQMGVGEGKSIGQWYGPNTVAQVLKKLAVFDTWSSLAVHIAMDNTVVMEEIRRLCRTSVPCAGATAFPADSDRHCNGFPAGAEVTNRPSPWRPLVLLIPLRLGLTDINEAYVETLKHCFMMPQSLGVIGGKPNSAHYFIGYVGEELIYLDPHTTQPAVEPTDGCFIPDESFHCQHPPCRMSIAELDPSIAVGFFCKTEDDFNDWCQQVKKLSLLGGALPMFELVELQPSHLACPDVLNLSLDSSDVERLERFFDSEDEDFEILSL

In the case of `O=C(O)CCn1cc(/C=C/C(=O)c2ccc(Cl)cc2)c(-c2cccc(Br)c2)n1`, the inhibition is 56.8% (active). Consider `Cc1ccc(CSc2nc(-c3ccccc3)c(C#N)c(=O)[nH]2)cc1`, for which the inhibition is 54.3% (active).

As for `NC(=O)c1sc2nc3c(c(-c4ccccc4)c2c1N)CCC3`, the inhibition is 57.5% (active). Under `Cc1ccc(-c2cc(C(=O)N3CCc4ccccc4C3)no2)cc1` stands 66.7% (active); under `O=C1Nc2cc(Cl)c(Cl)cc2N(O)N1c1cc(Cl)cc(Cl)c1`, 64.3% (active); under `CC(=O)Nc1ccc(C(=O)Nc2nc(-c3cc(C)n(Cc4ccccc4)c3C)cs2)cc1`, 62.7% (active). Under `Cc1ccc(-n2c(SCC(=O)N/N=C/C=C/c3ccccc3[N+](=O)[O-])nc3ccccc3c2=O)cc1` stands 46.6% (active); under `CN(C)Cc1ccc(F)cc1Sc1cc(Cl)ccc1Cl`, 67.4% (active). Under `FC(F)(F)Oc1ccc(NC(=S)NCc2ccccc2)cc1` stands 71.7% (active). With `COc1ccc(/C=C2\CCc3ccccc3C2=O)c(OC)c1OC`, the inhibition is 90.7% (active).

Regarding `CCc1ccc2c(c1)C(c1ccc([N+](=O)[O-])cc1)=NNC(c1ccccc1)=N2`, the inhibition is 51.2% (active). Turning to `COc1ccc(/C=C2/SC(=O)N(CCCCCC(=O)Nc3ccccc3C(=O)O)C2=S)cc1`, the inhibition was 56.7% (active). Consider `COC(=O)N/N=C/c1cn(CCCOc2ccc(C)cc2)c2ccccc12`, for which the inhibition was 64.9% (active).

On to `Cc1ccc(N=C2NC(=O)/C(=C/C=C/c3ccco3)S2)cc1C`, for which the inhibition is 66.8% (active).

On to `CCOC(=O)c1c(-c2ccccc2)oc2cc(Br)c(O)c(C=O)c12`, for which the inhibition was 79% (active). Turning to `Clc1ccccc1CSc1nnc(-c2ccco2)c(-c2ccco2)n1`, the inhibition is 64.1% (active).

`OC(CNCc1ccc(Cl)c(Cl)c1)c1ccccc1` (stereo unspecified): the inhibition was 73.9% (active). Take `CCOC(=O)C(C)Sc1nc2ccccc2c(=O)n1CC1CCCCC1` (stereo unspecified): the inhibition was 54.5% (active). For `CCCOc1ccc2c3c(c(=O)oc2c1OCCC)CCC3`, the inhibition is 60.3% (active). For `CCCC1=Nc2cc(C(=O)NCc3ccco3)ccc2Sc2ccccc21`, the inhibition was 54.3% (active). Next, `O=C(O)C(c1ccccc1)N1C(=O)/C(=C\c2ccc(-c3cccc(Cl)c3)o2)SC1=S` (stereo unspecified): 38.8% (active).

In general, inhibition refers to the change of the read-out against control, counted positive when it falls.
